Laboratory results from PubChem BioAssay (NCATS).
Results filed as inconclusive are left out. Activity calls are given as the source filed them. Calls follow the shape of the dose curve; as a rule, active = well fitted inhibition curve with a large enough effect; inconclusive = small, poorly fitted or top-dose-only effect; inactive = no such curve, though single readings can be large or run the other way.

experiment: Primary qHTS for inhibitors of nuclear receptor binding SET domain protein 2 (NSD2) in an RCH-ACV wild type WT cells (2C) (AID 1645877); conditions: RCH-ACV (leukaemia line) NSD2 WT (2C) viability, CellTiter-Glo, 72 h; series mostly up to 44.9 µM; activity change, negative = cell killing: at the top concentration; also: nearly all actives have a fitted effect of over 70% in size
Text: Assay Provider: Jonathan D. Licht, MD
University of Florida College of Medicine, Gainesville, FL
Mutations in epigenetic regulators are common in relapsed pediatric acute lymphoblastic leukemia (ALL). Here, we uncovered the mechanism underlying the relapse of ALL driven by an activating mutation of the NSD2 histone methyltransferase (p.E1099K). […] Correction of this mutation restored glucocorticoid sensitivity. The transcriptional response to glucocorticoids was blocked in NSD2 mutant cells due to depressed glucocorticoid receptor (GR) levels and the failure of glucocorticoids to autoactivate GR expression. […] Pre-treatment of NSD2 p.E1099K cell lines and PDX samples with PRC2 inhibitors reversed glucocorticoid resistance in vitro and in vivo.
High-throughput drug screening of isogenic RCH-ACV cell lines was performed at the National Center for Advancing Translational Science (NCATS), National Institutes of Health as previously described (1). Briefly, isogenic RCH-ACV NSD2 p.E1099K mutant (9B) and WT cells (2C) were plated at 500 cells/well in a 1536-well plate with a 72-hour incubation with compounds prior to addition of CellTiter-Glo to assess cell viability. NCATS libraries screened include: NPC, MIPE 5.0, Kinase and NPACT. To determine compound activity in the qHTS assay, the concentration-response data for each sample was plotted and modeled by a four-parameter logistic fit yielding IC50 and efficacy (maximal response) values. The area under the curve (AUC) of the dose-response curve ensures both efficacy (magnitude of cell killing) and potency (concentration that elicits cell killing) are accounted for in the analysis of activity.
1. Tobie D Lee, Olivia W Lee, Kyle R Brimacombe, Lu Chen, Rajarshi Guha, Sabrina Lusvarghi, Bethilehem G Tebase, Carleen Klumpp-Thomas, Robert W Robey, Suresh V Ambudkar, Min Shen, Michael M Gottesman, Matthew D Hall. A High-Throughput Screen of a Library of Therapeutics Identifies Cytotoxic Substrates of P-glycoprotein. Mol Pharmacol. 2019, Nov;96(5):629-640.
% is scaled to controls: 0 for no effect and ±100 for the full control effect; potency is read from the fitted curve at half-maximal effect.

Row | Compound | activity change, negative = cell killing | outcome | Potency
1 | COCc1c(O)c(C(=O)O)c(C)c2c1OC(=O)c1c(C)cc(O)c(CO)c1O2 | -19% (inactive) |  | 
2 | CC(C/C=C/C(C)(C)O)C1CCC(C)(O)C(O)C1 (stereo not given) |  | inactive | 
3 | CC(C)c1ccc2c(c1)C(O)CC1C(C)(C(=O)O)CCCC21C (stereo not given) | -14.6% (inactive) |  | 
4 | Cc1cc(C(=O)N2Cc3cnn(C)c3Nc3ccccc32)ccc1CNC(=O)N1CCN(Cc2cc(O)cc(O)c2)CC1 |  | inactive | 
5 | CC(=O)OCC1OC(O[C@H]2CC[C@]34C[C@]35CC(O)[C@]3(C)[C@@H]([C@H](C)CC/C=C(\C)C(=O)O)C(O)C[C@@]3(C)C5CC[C@H]4C2(C)C)C(O)C(O)C1OC1OCC(O)C(O)C1O (stereo not given in full) | -13.7% [at 9.23 µM] (inactive) |  | 
6 | C=C1C2CCC3CC2(CC(O)C2(O)C1CC(OC1OC(CO)C(O)C(O)C1O)C2(C)C)CC3(C)O (stereo not given) |  | inactive [at 17.3 µM] | 
7 | COC(=O)[C@H](O)[C@H]1C(C)(C)[C@H](OC(C)=O)[C@@]2(O)C(=O)[C@]1(C)C1CC[C@]3(C)C(CC(=O)O[C@H]3c3ccoc3)[C@]13O[C@@H]32 (stereo not given in full) | -26.3% [at 17.3 µM] (inactive) |  | 
8 | CC(=O)NC1CC(=O)C23C(=O)NC(Cc4c[nH]c5ccccc45)C2C(C)=C(C)C(O)C3/C=C/CC(C)/C=C(/C)C(O)C1O (stereo not given) | 0.701% [at 17.3 µM] (inactive) |  | 
9 | CC1(O)CCC2C(C3C1CCC3(C)O)C2(C)C (stereo not given) | -8.04% (inactive) |  | 
10 | CSC(=O)OCC1=C[C@@H]2OC(=O)C3=CO[C@@H](O[C@@H]4O[C@H](CO)[C@@H](O)[C@H](O)[C@H]4O)[C@H]1[C@@H]32 |  | inactive [at 17.3 µM] | 
11 | C=C1C(O)CC2C(C(=O)O)=COC(O[C@@H]3O[C@H](COC(=O)c4ccc(O)cc4)[C@@H](O)[C@H](O)[C@H]3O)C12 (stereo not given in full) | -9.84% [at 17.3 µM] (inactive) |  | 
12 | COc1ccc(O[C@@H]2O[C@H](CO)[C@@H](O)[C@H](O)[C@H]2O)cc1OC | -0.24% (inactive) |  | 
13 | Cn1c2ccc(NC(=O)c3ccccc3)cc2c(=O)n2nc(C(=O)O)cc12 | -0.469% [at 17.3 µM] (inactive) |  | 
14 | COc1cnc(-n2cnc(C)n2)c2[nH]cc(C(=O)C(=O)N3CCN(C(=O)c4ccccc4)CC3)c12 |  | inactive | 
15 | CC1C(O)C(O)C2C(C(=O)OCCc3ccc(O)cc3)=COC(O[C@@H]3O[C@H](CO)[C@@H](O)[C@H](O)[C@H]3O)C12 (stereo not given in full) | -14.1% [at 17.3 µM] (inactive) |  | 
16 | CC1=C2C(=O)C=C(CO[C@@H]3O[C@H](CO)[C@@H](O)[C@H](O)[C@H]3O)[C@@H]2[C@H]2OC(=O)[C@H](C)[C@@H]2[C@@H](O)C1 | 0.0438% [at 17.3 µM] (inactive) |  | 
17 | CC12CC34CC(O)C5C(CO)(CO)CC(=O)CC5(C)C3CC1C2C4 (stereo not given) |  | inactive | 
18 | CC(/C=C/C=C(\C)C(=O)O[C@@H]1O[C@H](CO[C@@H]2O[C@H](CO)[C@@H](O)[C@H](O)[C@H]2O)[C@@H](O)[C@H](O)[C@H]1O)=C\C=C\C=C(C)\C=C\C=C(/C)C(=O)O[C@@H]1C[C@](O)(C(=O)O)C[C@@H](O)[C@H]1OC(=O)/C=C/c1ccc(O)c(O)c1 | -16.8% [at 9.23 µM] (inactive) |  | 
19 | On1ncc(C2CCNCC2)c1-c1cccc(-c2ccccc2)c1 | -19.6% (inactive) |  | 
20 | CCC/C=C/C=C/C1CC(O)C(O)C(=O)C1CO (stereo not given) |  | inactive | 

Row | Compound | activity change, negative = cell killing | outcome | Potency
21 | OC[C@H]1O[C@@H](Oc2cc(O)cc(-c3cc4ccc(O[C@@H]5O[C@H](CO)[C@@H](O)[C@H](O)[C@H]5O)cc4o3)c2)[C@H](O)[C@@H](O)[C@@H]1O | -26.3% [at 17.3 µM] (inactive) |  | 
22 | COc1c2c(c(C)c3c1C(=O)OC3)OC1(C)CC(O)C34OC(O)(CCC3(C)C1C2)OC4(C)C (stereo not given) | -8.89% [at 17.3 µM] (inactive) |  | 
23 | COc1c2ccoc2nc2c(OC)c(O[C@@H]3O[C@@H](C)[C@H](O)[C@@H](O[C@@H]4O[C@H](CO)[C@@H](O)[C@H](O)[C@H]4O)[C@H]3OC(C)=O)ccc12 | 2.79% [at 17.3 µM] (inactive) |  | 
24 | CNc1nc(Cc2ccccc2)nc2c1CCNC[C@@H]2C | -31.9% (inactive) |  | 
25 | Cc1nc2cc(-c3cc(F)cc(C#N)c3)ccc2s1 |  | inactive | 
26 | Cc1ccc(-n2nc(C(C)(C)C)cc2NC(=O)Nc2cc(COc3cccnc3)[nH]n2)cc1 |  |  | 9.16 µM (active)
27 | CC(=O)N[C@H](Cc1c[nH]c2ccccc12)C(=O)OCc1cc(C(F)(F)F)cc(C(F)(F)F)c1 | -21.2% (inactive) |  | 
28 | COC1OC(OC)C(O)(CCC2(C)C(C)CCC3(C)C2CC(O)C(O)C32CO2)C1O (stereo not given) |  | inactive [at 17.3 µM] | 
29 | CC(C)=CCC[C@](C)(O[C@@H]1O[C@H](CO[C@@H]2O[C@@H](CO)[C@H](O)[C@H]2O)[C@@H](O)[C@H](O)[C@H]1O)[C@H]1CC[C@]2(C)[C@@H]1[C@H](O)C[C@@H]1[C@@]3(C)CC[C@H](O[C@@H]4O[C@H](CO)[C@@H](O)[C@H](O)[C@H]4O[C@@H]4O[C@H](CO)[C@@H](O)[C@H](O)[C@H]4O)C(C)(C)[C@@H]3CC[C@]12C |  | inactive [at 17.3 µM] | 
30 | C=CC(C)(CCC=C(C)C)O[C@@H]1O[C@H](CO)[C@@H](O)[C@H](O)[C@H]1O (stereo not given in full) |  | inactive | 
31 | CC1(C)C2CC[C@]3(C)C(C(=O)C=C4[C@H]5C[C@@](C)(C(=O)O)CC[C@]5(C)CC[C@]43C)[C@@]2(C)CC[C@@H]1O (stereo not given in full) | -8.28% [at 17.3 µM] (inactive) |  | 
32 | CC1(C)CC[C@]2(C(=O)O)CC[C@]3(C)C(=CCC4[C@@]5(C)C[C@@H](O)[C@H](O)[C@](C)(CO)C5CC[C@]43C)[C@@H]2[C@@H]1O (stereo not given in full) | -13% [at 17.3 µM] (inactive) |  | 
33 | C[C@]1(OC(=O)/C=C/c2ccc(O)cc2)C[C@@H](O)[C@]2(O)C=CO[C@@H](O[C@@H]3O[C@H](CO)[C@@H](O)[C@H](O)[C@H]3O)C12 (stereo not given in full) | -2.19% [at 17.3 µM] (inactive) |  | 
34 | C/C=C(\C)C(=O)OCC1OC(OC2OC(CO)C(O)C(O)C2O)C(O)C(O)C1O (stereo not given) | -1.16% [at 17.3 µM] (inactive) |  | 
35 | O=C(Cc1ccccc1)OC[C@H]1O[C@H](O[C@H]2O[C@H](CO)[C@@H](O)[C@H](O)[C@H]2O)[C@H](O)[C@@H](O)[C@@H]1O | -4.49% [at 17.3 µM] (inactive) |  | 
36 | Cc1ccc(-c2c(-c3nn(C)c4ncnc(N5CCC(N6CCCCC6)C5)c34)cnn2C)cc1 (stereo not given) | 1.64% (inactive) |  | 
37 | O=C(O)c1ccnc(-c2cc(C(=O)NCCc3ccccc3)ccn2)c1 | -13.8% (inactive) |  | 
38 | COc1cc(/C=C/C(=O)OC[C@H]2O[C@@H](OC3OC=C(C(=O)O)C4C(O)CC(C)(O)C34)[C@H](O)[C@@H](O)[C@@H]2O)cc(OC)c1O (stereo not given in full) | 2.3% [at 17.3 µM] (inactive) |  | 
39 | C[C@]1(OC(=O)/C=C\c2ccc(O)cc2)C[C@@H](O)[C@]2(O)C=CO[C@@H](O[C@@H]3O[C@H](CO)[C@@H](O)[C@H](O)[C@H]3O)C12 (stereo not given in full) | -17.3% [at 17.3 µM] (inactive) |  | 
40 | COc1cc(/C=C/C(=O)OCC2OC(OC3(CO)OC(CO)C(O)C3O)C(O)C(O)C2O)ccc1O (stereo not given) | -2.04% [at 17.3 µM] (inactive) |  | 
